In PubChem BioAssay AID504834 (National Center for Advancing Translational Sciences (NCATS), 2011):
The campaign covered roughly 320,000 compounds. About 22,000 (6.9%) were called active. About 27% were inconclusive and are not listed. The list comes from a sample in which actives are over-represented; it also holds similar structures and randomly drawn compounds. Values without a mark were called inactive. Calls come from the whole dose curve; as a rule, active = well fitted inhibition curve with a large enough effect; inconclusive = small, poorly fitted or top-dose-only effect, or another doubt; inactive = no such curve, though single readings can be large or run the other way.

test: Primary qHTS for delayed death inhibitors of the malarial parasite plastid, 96 hour incubation; conditions: P. falciparum luciferase reporter growth; series mostly up to 28.7 µM; activity change, negative = inhibition: at the top concentration
In short: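 Delayed-death screen, second-generation endpoint: infected erythrocytes, 2% hematocrit, 0.05% parasitemia final; 96 hours at 37 C, 5% CO2; luciferase detection reagent; luminescence decrease equals reduced growth.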
% is set by controls: 0 for no effect and ±100 for the full control effect; potency is the fitted concentration of half-maximal effect.

Row | Structure (SMILES) | activity change, negative = inhibition | Potency
1 | COc1ccc(N(CC(=O)Nc2ccc(F)c(F)c2)S(=O)(=O)c2c(C)[nH]c(=O)[nH]c2=O)cc1 | 15.3% | 
2 | CCC(=O)N1c2ccc(S(=O)(=O)NCc3ccco3)cc2CC1C (stereo not drawn) | 100% | 
3 | Cc1c(CC(=O)NCC(=O)NCC(=O)O)c(=O)oc2cc3oc4c(c3cc12)CCCC4 | 45.5% | 
4 | COc1ccc(Cl)cc1C(=O)NNC(=S)NC1CCCC1 | 35% | 
5 | O=c1[nH]n(-c2cccc(Cl)c2)c2ncccc12 | 40.9% | 
6 | CCOC(=O)C(Cc1ccccc1)NC(=O)CCC(=O)c1ccc(OC)cc1 (stereo not drawn) | 28.2% | 
7 | CCC(=O)Nc1cccc(C2=NOC3(C2)C[C@@H](C(N)=O)N(C(=O)c2cc([N+](=O)[O-])cc([N+](=O)[O-])c2C)C3)c1 (stereo partly drawn) |  | 0.0657 µM (active)
8 | COc1ccc(N2CCN(C(=O)Cn3cnc4sc(C)c(S(=O)(=O)N5CCOCC5)c4c3=O)CC2)cc1 | -2.58% | 
9 | CC(=O)Nc1cccc(NC(=O)c2ccc3c(c2)CCN3S(C)(=O)=O)c1 | -3.65% | 
10 | COc1ccc(CCNc2cc(C)nc3c(-c4ccc(Cl)cc4)c(C)nn23)cc1OC |  | 10.4 µM (active)
11 | Cc1cc(NC(=O)Nc2c[nH]c(=O)[nH]c2=O)ccc1Br | 40.8% | 
12 | CNS(=O)(=O)c1cccc(C(=O)OCC(=O)N2c3ccccc3NC(=O)C2(C)C)c1 | -26.3% | 
13 | Cc1ccc(-c2nnc(CN3CCN(C)CC3)o2)cc1 | 73.6% | 
14 | Nc1nnnn1/N=C/c1cc([N+](=O)[O-])ccc1O | -13.5% | 
15 | COc1ccccc1C(=O)OCC(=O)NCCNC(=O)COC(=O)c1ccccc1OC | -10.1% | 
16 | Cc1ccc(-c2noc(-c3ccccc3C(=O)NCC3CCCO3)n2)cc1 (stereo not drawn) | 23.6% | 
17 | O=C(NCc1ccco1)/C(=C/c1ccco1)NC(=O)c1ccccc1 | -11.6% | 
18 | O=C(CCc1ccc(S(=O)(=O)N2CCOCC2)cc1)NN=C1CCCCCCC1 | 7.59% | 
19 | COC(=O)C1=C(Nc2ccc(OC)cc2)C=C(C)C(C(=O)OC)C1c1ccc(C)cc1 (stereo not drawn) | -9.49% | 
20 | CCOC(=O)Cc1csc(NC(=O)COc2ccc3c(C)cc(=O)oc3c2)n1 | 37.9% | 
21 | NC(=O)COc1ccccc1C(=O)NC12CC3CC(CC(C3)C1)C2 | 27.2% | 
22 | NS(=O)(=O)c1ccc(CCNC(=O)CNC(=O)Cc2ccccc2)cc1 | 12.5% | 

Row | Structure (SMILES) | activity change, negative = inhibition | Potency
23 | O=C1CCC(=O)N(O)CCCCCNC(=O)CCC(=O)N(O)CCCCCNC(=O)CCC(=O)N(O)CCCCCN1 |  | 10.4 µM (active)
24 | O=C(COc1ccccc1)Nc1ccc(N2CCN(C(=O)c3cccs3)CC2)cc1 | 9.01% | 
25 | CN(CC(=O)NCc1ccncc1)S(=O)(=O)c1ccc(Br)cc1 | -17.6% | 
26 | COc1ccc(N2C(=O)C3CCCN3C2c2cccc(OC)c2)cc1 (stereo not drawn) | 7.91% | 
27 | O=C(NCC1CCCO1)c1cc2c(s1)CCCC2 (stereo not drawn) | 282% | 
28 | COc1ccc(CCNc2nc3ccc(C)cc3n3cnnc23)cc1OC | 20.1% | 
29 | COc1ccc(C2CC(c3cccs3)=NN2C(=O)COC(=O)c2cc3ccccc3cc2O)cc1OC (stereo not drawn) | 0% | 
30 | COc1cc(OC)nc(N/N=C(\c2ccccc2)c2ccncc2)n1 |  | 5.22 µM (active)
31 | CCOC(=O)C1=C(O)/C(=C/c2cc(C)n(-c3ccccc3)c2C)N=C1C |  | 0.657 µM (active)
32 | COC(=O)CN1C(=O)[C@H]2[C@@H](/C=C/c3ccccc3)N3C(=O)CN(CC4CC4)C(=O)[C@@]3(Cc3ccccc3)[C@H]2C1=O | 25.2% | 
33 | CCN(CC)S(=O)(=O)c1ccc(N2CC(C(=O)NCc3cccnc3)CC2=O)cc1 (stereo not drawn) | -27.6% | 
34 | COc1ccccc1Nc1nc(N)nc(CSC(=S)N2CCOCC2)n1 | 14.2% | 
35 | Cn1nc(-c2ccccc2)c2cc([N+](=O)[O-])ccc21 |  | 9.28 µM (active)
36 | CCOC(=O)c1cn(CC)c2cc(F)c(F)cc2c1=O | 0.303% | 
37 | Cc1cc(NC(=O)CSc2nnnn2-c2ccc(F)cc2)no1 | 11.3% | 
38 | COc1cc(SC)ccc1C(=O)NCCOc1ccccc1Cl |  | 0.738 µM (active)
39 | Cc1ccc(Cc2nnc(SCC(=O)Nc3ccc(C)cc3C)[nH]c2=O)cc1 |  | inactive
40 | O=C(Nc1ccn(Cc2ccccc2)n1)c1cccc(F)c1 | -5.37% | 
41 | Cc1cc(C)cc(N(CC(=O)NC2CCCC2)C(=O)CCC(=O)Nc2nccs2)c1 | 22.4% | 
42 | O=C(Cc1ccccc1)Nc1cccc(NC(=O)c2ccccc2)c1 | 127% | 
43 | CCN1CCN(c2ccc(NC(=O)c3cnccn3)cc2)CC1 | -11.3% | 
44 | COc1ccc(Cn2c(=S)[nH]c3cc(C(=O)N4CCCCC4)ccc3c2=O)cc1 | 9.86% | 

Row | Structure (SMILES) | activity change, negative = inhibition | Potency
45 | CCCc1c(C(=O)O)cnn1-c1ccc(Cl)cc1 | 0% | 
46 | Cc1nc2nc(COc3ccccc3)[nH]n2c(=O)c1Cc1ccccc1 | 29% | 
47 | O=C(CNC(=O)c1cccnc1)N/N=C/c1cccnc1 | 32.2% | 
48 | O=[N+]([O-])c1cc(C(F)(F)F)ccc1NCCc1ccncc1 | 15.8% | 
49 | Cn1c2ccccc2c(=O)c2c(=O)n(Cc3ccco3)c(COc3ccccc3)nc21 |  | 7.38 µM (active)
50 | COc1ccc(C(=O)Nc2ccc(S(=O)(=O)Nc3onc(C)c3C)cc2)cc1OC | -15.4% | 
51 | CC(C)NC(=O)NNc1c(Cl)cncc1Cl | 23% | 
52 | CC(CN1CCOCC1)c1ccccc1 (stereo not drawn) | 25.6% | 
53 | COc1ccc(Cc2nnc(SCC(=O)Nc3ccc(C)c(C)c3)o2)cc1OC | 15.7% | 
54 | COc1ccc(C(=O)NC(C)CCc2ccccc2)c(OC)c1 (stereo not drawn) | -22.5% | 
55 | COc1ccccc1C(=O)NC(=S)Nc1ccccc1N1CCCCC1 | 25.3% | 
56 | Cc1ccc(Cn2ccc(NC(=O)c3cc(C(C)C)on3)n2)cc1 | -25.9% | 
57 | O=C(Nc1ccc(NC(=O)c2ccc3c(c2)OCO3)cc1)c1cccc(Cl)c1 | -12.7% | 
58 | CCOC(=O)c1c(N)nn(C(=O)c2ccccc2)c1-c1ccccc1 | -1.13% | 
59 | CN1C(=O)c2ccccc2C(C(=O)NCCCN2CCCC2)C1c1c[nH]c2ccccc12 (stereo not drawn) |  | 10.4 µM (active)
60 | CCOC(=O)C1=C(CN2CCc3ccccc32)NC(=O)NC1c1ccc(Cl)cc1 (stereo not drawn) |  | 2.08 µM (active)
61 | Cc1ccc2oc(=O)c3cnn(CC(=O)N4CCCCCC4)c3c2c1 |  | 9.28 µM (active)
62 | O=C(O)c1ccccc1-c1ccccc1C(=O)Nc1ccccc1Br | -27.2% | 
63 | COc1ccc(C2=NOC(C(=O)NCc3ccco3)C2)cc1OC (stereo not drawn) | -4.01% | 
64 | Cc1ccc(-n2cc(CN(C)Cc3nccn3C)c(-c3cccc(C)c3)n2)cc1 |  | 3.7 µM (active)
65 | C/C(Cc1ccccc1)=N\NC(=O)CNC(=O)c1ccccc1Cl | 41.4% | 
66 | Cc1cccc(NC(=O)/C=C/c2ccc3c(c2)OCO3)n1 |  | 9.28 µM (active)

Row | Structure (SMILES) | activity change, negative = inhibition | Potency
67 | O=C(OC(C(=O)NC1CCCC1)c1ccc(F)cc1)c1ccno1 (stereo not drawn) | 13.4% | 
68 | Cn1c(=O)[nH]c(=O)c2c1[nH]c(=S)n2Cc1ccccc1 | 10.9% | 
69 | O=C(CCc1ccc(S(=O)(=O)N2CCOCC2)cc1)Nc1ccc2ccccc2c1 |  | 5.22 µM (active)
70 | Cc1cc(=O)oc2c(C(=O)c3ccccc3)c(OCC(N)=O)ccc12 | 0.359% | 
71 | Cn1cc(CNC(=O)c2ccc(OC3CCN(Cc4ccccn4)CC3)cc2)cn1 | 3.47% | 
72 | COc1ccc(S(=O)(=O)N2CCOC23CCN(S(=O)(=O)c2ccc([N+](=O)[O-])cc2)CC3)cc1 |  | 11.7 µM (active)
73 | Cc1cc(C)c(C#N)c(SCC(=O)N(CC(C)C)C2CCS(=O)(=O)C2)n1 (stereo not drawn) | -12.5% | 
74 | O=C(/C=C/c1ccc(Cl)c([N+](=O)[O-])c1)c1ccc(O)cc1 |  | 9.28 µM (active)
75 | Cc1csc2nc(COC(=O)c3cccc(N(C)C)c3)cc(=O)n12 | 175% | 
76 | CC(C)(C)NC(=O)C(=O)NCc1ccncc1 |  | 3.29 µM (active)
77 | CSc1ccccc1NC(=O)c1cnc2sc(C)cn2c1=O | 96.2% | 
78 | OC(CNCc1ccc(Cl)c(Cl)c1)c1ccccc1 (stereo not drawn) | 1.84% | 
79 | CCN(CC)CCCN=C(N)N | 45.7% | 
80 | COC(=O)C(C)n1cnc2c(nnn2-c2ccc(F)cc2)c1=O (stereo not drawn) | 39.5% | 
81 | COc1ccc(-c2ocnc2C(=O)Nc2ccc3c(c2)CCC3)cc1 | 13% | 
82 | Cn1c(SCC(=O)Nc2ccc(Cl)cc2)nc(O)cc1=O | 21.4% | 
83 | COc1cccc(-c2cccc(NC(=O)C3CCN(C4CCC4)CC3)c2)c1 | 30.6% | 
84 | COc1cc(C2C(C(=O)Nc3ccccc3OC)=C(C)Nc3ncnn32)ccc1O (stereo not drawn) | -6.58% | 
85 | C#CC(C)(C)NC(=O)CSc1nc2c(c(=O)n(C)c(=O)n2C)n1CCCC | -3.48% | 
86 | CSc1ccc(S(=O)(=O)N2CCC(C(=O)NCc3ccncc3)CC2)cc1 |  | 7.38 µM (active)
87 | COc1ccc(N2CC(C(=O)NCCS(=O)(=O)N3CCN(c4ccccc4)CC3)CC2=O)cc1 (stereo not drawn) | 107% | 
88 | COc1ccc(CC(=O)OC(C)C(=O)Nc2ccc(S(N)(=O)=O)cc2)cc1 (stereo not drawn) | 36.6% | 

Row | Structure (SMILES) | activity change, negative = inhibition | Potency
89 | C[C@@H]1CC[C@@]2(OC1)O[C@H]1C[C@H]3[C@@H]4CC=C5C[C@@H](O)[C@H](O)C[C@]5(C)C4CC[C@]3(C)[C@H]1[C@@H]2C (stereo partly drawn) | 18.3% | 
90 | CCCNC(=O)C(=O)Nc1cc2c3c(c1)CCC(=O)N3CCC2 | 28.4% | 
91 | CCc1cc(-c2nnc(SCC(=O)NC3CC3)n2C)cs1 | 0.597% | 
92 | Cc1ccc(S(=O)(=O)N(CCCN(C)C)Cc2ccc3c(c2)OCO3)cc1 | 29.2% | 
93 | CCS(=O)(=O)Nc1cc(C(=O)OC)ccc1C(=O)OC |  | 10.4 µM (active)
94 | COc1cccc(CSc2nc3nc(C)cc(C)n3n2)c1 | -2.95% | 
95 | CC(C)C[C@H](NC(=O)C1CCC(CNC(=O)[C@@H]2CCCN2C(=O)OC(C)(C)C)CC1)C(=O)O (stereo partly drawn) | 2.05% | 
96 | CC(=O)O[C@H]1c2ccccc2-c2ccccc2[C@@H]1OC(C)=O | -23.2% | 
97 | COc1ccc(NS(=O)(=O)c2cc(NC(=O)/C=C/c3cc(OC)c(OC)c(OC)c3)ccc2N2CCCCC2)cc1 |  | 2.08 µM (active)
98 | O=C(Cc1ccccc1)N1CCN(S(=O)(=O)c2ccc([N+](=O)[O-])cc2)CC1 | 0.489% | 
99 | CN(CCc1ccccn1)C(=O)c1ccc(OC2CCN(Cc3ccccn3)CC2)cc1 | 14.8% | 
100 | Cc1cc(C(=O)N/N=C/c2ccccc2[N+](=O)[O-])c(C)o1 | 33.4% | 
101 | Cc1cccc(NC(=O)c2cc(S(=O)(=O)N3CCC4(CC3)OCCO4)ccc2F)c1 | 23.8% | 
102 | CCOC(=O)C(C)n1cnc2scc(-c3ccc(C)c(C)c3)c2c1=O (stereo not drawn) | -3.94% | 
103 | COc1cccc(C(=O)OCc2cc(=O)oc3c(C)c(C)ccc23)c1OC | 33.8% | 
104 | Cn1c(=O)[nH]c(=O)c2c1nc(CN(Cc1ccccc1)Cc1ccccc1)n2CCN1CCOCC1 | 17.7% | 
105 | Cc1ccc(C(=O)NCC(=O)OCc2nnc(-c3ccccc3)o2)cc1 | -23.8% | 
106 | COC(=O)c1c(C)[nH]c(C(=O)NCCc2ccc(S(N)(=O)=O)cc2)c1C | 10.3% | 
107 | COc1ccc(C(=O)NCC(=O)N/N=C/c2ccc([N+](=O)[O-])o2)cc1OC |  | 1.85 µM (active)
108 | CCc1nccn1S(=O)(=O)c1cccc([N+](=O)[O-])c1 | 1.85% | 
